The source of these data is the supplement of paper PMC4709259.

Where a name gives a salt, the structure may show the parent alone. ± gives the standard deviation.

This experiment concerns Jurkat. The experiment in a line: mean cell size (FSC-A) relative to DMSO control (fraction of control); higher = larger cells. Particulars: 48 h. The method in brief: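 Jurkat cells seeded at 600 cells/µl were incubated 1 h, then exposed for 48h to the Enzo Screen-Well FDA Approved Drug Library v2.0 at 25µM in 0.9% (v/v) final DMSO. Drugs that cut counts below 20% of controls were diluted 10-fold and retested, down to 25nM. Cell count and mean cell size (forward scatter area) were read on an Accuri C6 flow cytometer, relative to solvent-only controls. Plates held 6-12 controls; values are means of 3 biological replicates.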
`CCOC(=O)C1=C(COCCN)NC(C)=C(C(=O)OC)C1c1ccccc1Cl` (centres undefined) [Amlodipine] (concentration: 25 µM) returned a mean cell size of 1.06 ± 0.053.

As to `CC(C)NCC(O)COc1cccc2ccccc12` (centres undefined) [Propranolol·HCl] (concentration: 25 µM), the mean cell size was determined as 1.04 ± 0.061.

As for `CC1(C)O[C@@H]2C[C@H]3[C@@H]4C[C@H](F)C5=CC(=O)C=C[C@]5(C)[C@H]4[C@@H](O)C[C@]3(C)[C@]2(C(=O)CO)O1` [Flunisolide] (concentration: 2.5 µM), the mean cell size came to 0.996 ± 0.021. The value for `CCN(CC)CC#CCOC(=O)C(O)(c1ccccc1)C1CCCCC1` (centres undefined) [Oxybutynin Chloride] (concentration: 25 µM) was 0.904 ± 0.022; that for `Nc1cccc2c1CN(C1CCC(=O)NC1=O)C2=O` (centres undefined) [Lenalidomide] (concentration: 25 µM) was 0.951 ± 0.021.

In turn, `N=C(N)c1ccc(OCCCCCOc2ccc(C(=N)N)cc2)cc1` [Pentamidine Isethionate] (concentration: 25 µM) had a mean cell size of 0.878 ± 0.021. The value for `CCCCC[C@H](O)/C=C/[C@H]1[C@H](O)CC(=O)[C@@H]1C/C=C\CCCC(=O)O` [Dinoprostone] (concentration: 25 µM) was 0.88 ± 0.019. The value for `NCCCC(N)(C(=O)O)C(F)F` (centres undefined) [Eflornithine·HCl] (concentration: 25 µM) was 0.958 ± 0.019; that for `CO[C@H]1O[C@@H]2O[C@@]3(C)CC[C@H]4[C@H](C)CC[C@@H]([C@H]1C)[C@@]24OO3` [Artemether] (concentration: 25 µM) was 0.912 ± 0.047; that for `CCC1(C)CC(=O)NC1=O` (centres undefined) [Ethosuximide] (concentration: 25 µM) was 1.05 ± 0.025.

Compound `CCOC(=O)c1ccc(C#Cc2ccc3c(c2)C(C)(C)CCS3)nc1` [Tazarotene] (concentration: 25 µM) displayed a mean cell size of 0.894 ± 0.021.

`OCCOCCN1CCN(C2=Nc3ccccc3Sc3ccccc32)CC1` [Quetiapine Fumarate] (concentration: 25 µM) registered a mean cell size of 0.929 ± 0.035.

Regarding `CC(C)(O/N=C(\C(=O)N[C@@H]1C(=O)N2C(C(=O)[O-])=C(C[n+]3ccccc3)CS[C@H]12)c1csc(N)n1)C(=O)O` [Ceftazidime] (concentration: 25 µM), the mean cell size turned out to be 0.958 ± 0.011. In the case of `C[C@]12C=CC(=O)C=C1CC[C@@H]1[C@@H]2[C@@H](O)C[C@@]2(C)[C@H]1CC[C@]2(O)C(=O)CO` [Prednisolone] (concentration: 25 µM), the mean cell size stood at 0.979 ± 0.017. Consider `Nc1nc(N)c2nc(-c3ccccc3)c(N)nc2n1` [Triamterene] (concentration: 25 µM), for which the mean cell size came out at 1.21 ± 0.038.

Turning to `CC1(C)O[C@@H]2C[C@H]3[C@@H]4CCC5=CC(=O)C=C[C@]5(C)[C@H]4[C@@H](O)C[C@]3(C)[C@]2(C(=O)CO)O1` [Desonide] (concentration: 25 µM), the mean cell size stood at 0.948 ± 0.027. The value for `CC(=O)OCC(=O)[C@@]1(O)CC[C@H]2[C@@H]3CCC4=CC(=O)CC[C@]4(C)[C@@]3(F)[C@@H](O)C[C@@]21C` [Fludrocortisone Acetate] (concentration: 25 µM) was 0.932 ± 0.058.

Turning to `CC(=O)OCC(=O)[C@@]1(O)CC[C@H]2[C@@H]3CCC4=CC(=O)CC[C@]4(C)[C@H]3C(=O)C[C@@]21C` [Cortisone Acetate] (concentration: 25 µM), the mean cell size amounted to 1.01 ± 0.028. The same measure for `COc1cc([C@@H]2c3cc4c(cc3[C@@H](O[C@@H]3O[C@@H]5CO[C@@H](C)O[C@H]5[C@H](O)[C@H]3O)[C@H]3COC(=O)[C@H]23)OCO4)cc(OC)c1O` [Etoposide] (concentration: 250 nM): 1.25 ± 0.076.

With `Cc1cn([C@@H]2C[C@@H](O)[C@H](CO)O2)c(=O)[nH]c1=O` [Telbivudine] (concentration: 25 µM), the mean cell size came to 0.927 ± 0.037. Regarding `CC#C[C@]1(O)CC[C@H]2[C@@H]3CCC4=CC(=O)CCC4=C3[C@@H](c3ccc(N(C)C)cc3)C[C@@]21C` [Mifepristone] (concentration: 25 µM), the mean cell size amounted to 0.903 ± 0.021. `CC(C)(C)C(=O)OCOP(=O)(COCCn1cnc2c(N)ncnc21)OCOC(=O)C(C)(C)C` [Adefovir Dipivoxil] (concentration: 25 µM) returned a mean cell size of 1.3 ± 0.043. `O=C(O)C1(C(=O)O)CCC1.[NH2-].[NH2-].[Pt+2]` [Carboplatin] (concentration: 25 µM) registered a mean cell size of 1.08 ± 0.016. As for `COc1cc(C(=O)NS(=O)(=O)c2ccccc2C)ccc1Cc1cn(C)c2ccc(NC(=O)OC3CCCC3)cc12` [Zafirlukast] (concentration: 25 µM), the mean cell size came out at 0.959 ± 0.06.
